The results in this text go back to PubChem BioAssay AID1347075 (National Center for Advancing Translational Sciences (NCATS), 2019).

The campaign covered roughly 400,000 compounds. About 5,500 (1.4%) were called active. About 9% were inconclusive and are not listed. Shown is part of a subset that was picked to be rich in actives. Values without a mark were called inactive. Calls follow the shape of the dose curve; as a rule, active = well fitted cell-killing curve with a large enough effect; inconclusive = small, poorly fitted or top-dose-only effect, or effect the other way; inactive = flat fitted curve, though single readings scatter.
% is scaled to controls: 0 for no effect and ±100 for the full control effect; potency is read from the fitted curve at half-maximal effect.

A short description of the assay: qHTS assay for MDR1-selective chemotherapeutics: Primary screen using the parental adenocarcinoma cell KB-3-1. Also: nearly all actives have a fitted effect of over 60% in size. To be noted: KB-3-1 viability, CellTiter-Glo ATP luminescence, 72 h; series mostly up to 46.1 µM; activity change, negative = cytotoxic: at the top concentration. In outline: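 Cytotoxicity measured as CellTiter-Glo luminescence after 72 h at 37 C. Compound titrations were pinned onto drug-naive KB-3-1 parental adenocarcinoma cells grown in DMEM with 10% FBS, and normalized data fitted to concentration-response curves.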
On to `CCOc1ccccc1NC(=O)c1ccc2c(c1)CCN2S(=O)(=O)c1ccc(C)cc1`, for which the “activity change, negative = cytotoxic” value is 0%.

In the case of `N#C/C(=C\c1cccc(F)c1)c1nc(-c2cc3c(ccc4ccccc43)oc2=O)cs1`, the “activity change, negative = cytotoxic” value is 9.73%.

Consider `Cc1ccc(S(=O)(=O)N(C)C2(C)CCS(=O)(=O)C2)cc1` (centres undefined), for which the “activity change, negative = cytotoxic” value was 4.15%.

For `CN(C)c1ccc(/C=C/c2sc3ccccc3[n+]2CCCCBr)cc1`, the Potency is 1.3 µM (active).

`COc1ccc(Nc2cc(=O)n(-c3ccccc3)c3c2c(=O)n(C)c(=O)n3C)cc1`: the “activity change, negative = cytotoxic” value is 43%.

For the compound `CCOCCCNC(=O)c1cn(CC)c2ccc(S(=O)(=O)N3CCc4ccccc4C3)cc2c1=O`, the “activity change, negative = cytotoxic” value was -12.4%.

`Cn1c(=O)c2c(nc(SCC(=O)Nc3ccc(F)cc3)n2Cc2ccc(Cl)cc2)n(C)c1=O`: the “activity change, negative = cytotoxic” value is -5.05%.

Take `Cc1cccc(N2CCN(C(=O)c3cc4c(=O)oc5ccccc5c4s3)CC2C)c1` (centres undefined): the “activity change, negative = cytotoxic” value is -10.4%.

Turning to `COc1ccc(-c2noc(CSc3nnc(-c4ccccc4)n3-c3ccc(F)cc3)n2)c(OC)c1`, the “activity change, negative = cytotoxic” value was -29.3%.

`COc1cccc(CNC(=O)c2nnn(CC(=O)Nc3cc(Cl)ccc3C)c2N)c1`: the “activity change, negative = cytotoxic” value is -2.56%.

Consider `COc1ccccc1NC(=O)C1=C(C)Nc2ncnn2C1c1sccc1C` (centres undefined), for which the “activity change, negative = cytotoxic” value is -2.47%.

Turning to `CCOC(=O)C1CCCN(S(=O)(=O)c2cc(-c3cc(C)no3)ccc2OC)C1` (centres undefined), the “activity change, negative = cytotoxic” value was 23.2%.

For the compound `CCCn1nc(C(=O)Nc2ccc3nc(C)sc3c2)c2ccccc2c1=O`, the “activity change, negative = cytotoxic” value is -0.715%.

On to `Cc1ccc2nc(COc3cccc(NC(=O)c4ccccc4Cl)c3)cc(=O)n2c1`, for which the “activity change, negative = cytotoxic” value is -5.83%.

For `OC(Cc1ccc2ccccc2n1)c1ccc(Cl)c(Cl)c1` (centres undefined), the “activity change, negative = cytotoxic” value was 0%.

Consider `COc1ccc(CNc2nc(NCc3ccc(OC)cc3)c3ncn(C4CCCC4)c3n2)cc1`, for which the Potency was 6.51 µM (active).

For `Cc1ccccc1-c1cc(C(=O)NCc2cccs2)n(CC2CC(c3cccnc3)=NO2)n1` (centres undefined), the Potency is 18.4 µM (active).

On to `COc1ccc(CCNC(=O)COC(=O)c2cc(=O)c3ccccc3o2)cc1`, for which the “activity change, negative = cytotoxic” value is -1.64%.

`CCc1ccccc1NS(=O)(=O)c1ccc2nc(-c3ccccc3)[nH]c2c1`: the “activity change, negative = cytotoxic” value was -4.26%.

`CN(NC(=O)c1ccccc1)c1nc2ccccc2nc1C(F)(F)F`: the Potency is 2.91 µM (active).

Turning to `CCC(=O)Nc1c(C(=O)N2CCN(c3ccc(F)cc3)CC2)oc2ccccc12`, the “activity change, negative = cytotoxic” value is -8.2%.

In the case of `O=C(Nc1ccccc1N1CCN(C(=O)c2ccccc2)CC1)c1ccco1`, the “activity change, negative = cytotoxic” value is 5.81%.

As for `CC1Cc2ccccc2N1S(=O)(=O)c1ccc(Cl)nc1` (centres undefined), the “activity change, negative = cytotoxic” value was 4.04%.

Take `Cc1cccn2c(=O)c3cc(C(=O)NCCN4CCOCC4)c(=N)n(Cc4cccnc4)c3nc12`: the Potency was 8.2 µM (active).

Turning to `C[C@H]1CN(c2ccc(Br)cc2)C(=O)[C@@H]1CC(=O)Nc1ccc(Br)cc1`, the “activity change, negative = cytotoxic” value is -11.2%.

Regarding `CC1CCCCC1NC(=O)/C(C#N)=C/C=C/c1ccccc1[N+](=O)[O-]` (centres undefined), the Potency was 5.8 µM (active).

Consider `CC(=O)c1c(C)oc2ccc(NS(=O)(=O)c3ccccc3)cc12`, for which the “activity change, negative = cytotoxic” value is -0.879%.

In the case of `Cc1ccc(C)c(S(=O)(=O)c2nnn3c2nc(N2CCOCC2)c2sccc23)c1`, the “activity change, negative = cytotoxic” value is -0.269%.

On to `COc1ccc2c(C)c(CCC(=O)NCc3ccc(OC)c(OC)c3)c(=O)oc2c1`, for which the “activity change, negative = cytotoxic” value was -17.9%.

On to `C=CCn1c(CC(=O)Nc2cccc(OC)c2)nnc1SCC(=O)NC1CCCCC1`, for which the “activity change, negative = cytotoxic” value was 19%.

On to `COc1ccccc1NC1=NC(c2ccc(Cl)cc2)N=C(N)N1` (centres undefined), for which the Potency was 3.66 µM (active).

As to `Cc1ccc(S(=O)(=O)C2(S(=O)(=O)c3ccc(C)cc3)CCCC2)cc1`, the Potency was 6.51 µM (active).

Consider `COc1ccccc1-c1noc(-c2ccc(NCc3ccccc3)c([N+](=O)[O-])c2)n1`, for which the “activity change, negative = cytotoxic” value was -1.17%.

With `Cc1ccccc1OCCSc1nc2ccc(NC(=O)c3ccco3)cc2s1`, the “activity change, negative = cytotoxic” value was -13.2%.

Take `CCC(C)[C@H]1COCCS(=O)(=O)N1Cc1ccc(C)cc1` (some centres undefined): the “activity change, negative = cytotoxic” value was 15.7%.

Regarding `O=[N+]([O-])c1ccc(S(=O)(=O)N2CCN(c3nc(-c4ccccc4)nc4ccccc34)CC2)cc1`, the “activity change, negative = cytotoxic” value is 29.8%.

For the compound `NC(=O)Nc1ccc(C(=O)OCC(=O)NC2CCCc3ccccc32)cc1` (centres undefined), the “activity change, negative = cytotoxic” value was 3.73%.

Consider `CN(c1ccccc1)S(=O)(=O)c1ccc(NC(=O)COc2ccccc2)cc1`, for which the “activity change, negative = cytotoxic” value is 0%.

Regarding `CSc1ccccc1NC(=O)c1cc(Cl)sc1Cl`, the “activity change, negative = cytotoxic” value was 5.25%.

Regarding `CC1(C(=O)O)CCN1C(=O)/C=C/c1ccccc1` (centres undefined), the “activity change, negative = cytotoxic” value was 0%.

For `CCOC(=O)c1ccc2c(c1)nc(C)n2CC`, the “activity change, negative = cytotoxic” value was 9.41%.

For the compound `CSc1ccc(CCNC(=O)c2cc(C)nc3c2c(C)nn3-c2cccc(F)c2)cc1`, the “activity change, negative = cytotoxic” value is 1.14%.

In the case of `CCn1c(/C=C/Nc2ccccc2)[n+](CC)c2ccc(C(=O)OCC(F)(F)F)cc21`, the Potency was 18.4 µM (active).

For `COc1cc(-c2noc(C3CCCN(S(=O)(=O)c4cccc(Cl)c4)C3)n2)cc(OC)c1OC` (centres undefined), the “activity change, negative = cytotoxic” value was 0%.

Consider `CCOc1ccc(NC(=O)C(=O)NCCc2csc3nc(-c4ccccc4F)nn23)cc1`, for which the “activity change, negative = cytotoxic” value is 7.86%.

For `CN(C)Cc1cn(-c2ccccc2)nc1-c1ccccc1`, the “activity change, negative = cytotoxic” value was 13.6%.

For `CC(NC(=O)c1ccccc1SCC(=O)N1CCCC1)c1ccccc1` (centres undefined), the “activity change, negative = cytotoxic” value was -7.79%.

In the case of `CN(C)c1ccc(/C=C/C=C/c2ccnc3ccccc23)cc1`, the Potency was 5.8 µM (active).

Turning to `COc1cc(C(=O)NCc2ccncc2)cc(Br)c1OCc1ccccc1`, the “activity change, negative = cytotoxic” value is -18.9%.

Turning to `O=S(=O)(Nc1ccc2nc(-c3cccc(Cl)c3)oc2c1)c1ccccc1`, the “activity change, negative = cytotoxic” value is 0.847%.

Regarding `O=C(NNC(=O)c1ccccc1O)c1ccccc1O`, the Potency was 2.59 µM (active).

For `Nc1ncnc2nnsc12`, the “activity change, negative = cytotoxic” value was 44%.

For the compound `O=c1c2ccccc2n(Cc2cccc(Cl)c2)c(=O)n1Cc1ccccc1`, the “activity change, negative = cytotoxic” value is -13.5%.

In the case of `Cc1cc(C)c(NC(=O)Cn2c(SCC(=O)NCc3ccccc3)nc3ccccc32)c(C)c1`, the “activity change, negative = cytotoxic” value is 10.2%.

With `Nc1ccccc1N`, the “activity change, negative = cytotoxic” value was 6.52%.

With `O=C(O)COc1ccc(/C=N/O)cc1Br`, the “activity change, negative = cytotoxic” value is 9.66%.

Regarding `Cc1ccc2nc(NC(=O)c3nc(SCc4ccccc4F)ncc3Cl)sc2c1`, the “activity change, negative = cytotoxic” value is 4.47%.

For `Cn1nc(-c2ccccc2)c(CSc2cccc(Cl)c2)c1Cl`, the Potency was 23.1 µM (active).

For `CCN(CCCNC(=O)Cn1ncc2c([nH]c3ccccc32)c1=O)c1cccc(C)c1`, the “activity change, negative = cytotoxic” value was 8.56%.

`Nc1cc(N2CCCCCC2)c2nonc2c1[N+](=O)[O-]`: the Potency was 11.6 µM (active).

`CCOc1ccc(NC(=O)Cn2c(=O)n(CCCC(=O)NCc3ccc4c(c3)OCO4)c(=O)c3ccccc32)cc1`: the “activity change, negative = cytotoxic” value was 0.92%.

`O=C(Cc1cccs1)N1CCCC(c2nc(-c3ccc(S(=O)(=O)N4CCCC4)cc3)no2)C1` (centres undefined): the “activity change, negative = cytotoxic” value is -17.4%.

Regarding `CN(C)c1ccc(/C=N\Nc2ccc([N+](=O)[O-])cc2[N+](=O)[O-])cc1Cl`, the “activity change, negative = cytotoxic” value is 7.3%.

Regarding `COc1ccc(-c2ccc(=O)n(CC(=O)Nc3ccc(Br)cc3F)n2)cc1`, the “activity change, negative = cytotoxic” value is 3.64%.
